An excerpt weighted towards active compounds, which were near 2.2% of everything screened.
HIF act: HIF pathway transcriptional activators, primary screen, cell-based, U2OS HRE-luciferase, luminescence; U2OS HRE-luciferase reporter; normalized: DMSO 0%, desferrioxamine 100%; activation, % at 7.5 µM (by protocol); 0.32% of 300,000 active;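 active = mean activation of at least 10% of the iron chelator positive control signal, with at least half of replicates also reaching 10%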
GAA850 FXN act: FXN promoter activators, primary screen, cell-based, luciferase luminescence, HEK293 lucGAA850 | HEK293 lucGAA850 FXN promoter luciferase reporter, 24 h; percent of 10 µM SAHA response | activation, % at 6 µM | 0.56% of 360,000 active | AID 540364, 2011;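 active = activation above the average of all compounds screened plus 3 SD, cutoff fixed separately per campaign, cut at about 7.5% in these data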;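 note: 0% = DMSO wells and 100% = 10 µM SAHA wells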
SMARCA2 activ: SMARCA2 (BRM) function activators, primary screen, cell-based, luminescence, high throughput | MG213 cells, MMTV-luciferase reporter, dexamethasone, overnight | activation, % at 9.1 µM | 1% of 370,000 active; in the data active = activation above about 7.8%;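 note: 0% = vehicle wells and 100% = reference activator wells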
GalR3 antagonist: GalR3 antagonists in HEK293 cells, primary screen, cell-based, fluorescence readout; Galanin receptor type 3 (Homo sapiens), O60755; HEK293 GalR3-CNG cAMP membrane potential fluorescence; galR3 body fused to GalR1 C-terminus; inhibition, % at 3 µM; 0.44% of 360,000 active; AID 651719, 2012;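 active = inhibition above the screen-wide average plus 3 SD, cut at about 13% in these data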;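 note: forskolin and galanin both at EC90 stimulate the cells; cAMP rise reported by CNG channel membrane potential dye signal; 0% = forskolin plus galanin with DMSO and 100% = forskolin alone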
Target sequence (O60755 1-299 limits assumed): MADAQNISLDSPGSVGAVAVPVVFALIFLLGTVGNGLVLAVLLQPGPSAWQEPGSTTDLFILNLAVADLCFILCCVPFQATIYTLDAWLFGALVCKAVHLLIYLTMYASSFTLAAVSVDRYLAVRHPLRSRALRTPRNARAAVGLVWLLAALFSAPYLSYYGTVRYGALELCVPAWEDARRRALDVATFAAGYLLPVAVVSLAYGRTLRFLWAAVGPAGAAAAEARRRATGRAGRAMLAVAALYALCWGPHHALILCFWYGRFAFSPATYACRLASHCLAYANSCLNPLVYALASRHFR
Hsp70 act: Hsp70 transcriptional activators, primary screen, cell-based, HeLa, Hsp70 promoter luciferase, luminescence, 10 µM; 0.04% of 200,000 active; activation, % at 10 µM; HeLa Hsp70 promoter luciferase reporter; scaled: vehicle 0, proteasome-inhibitor control 100%;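 active = activation above the mean across all tested compounds plus 3 SD, cutoff set per campaign, cut at about 5.5% in these data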;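 note: 100% = MG132 at 30 µM as the positive control and 0% = DMSO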
GAA30 counter: GAA30 FXN promoter activators, confirmation, counter-screen for GAA850 frataxin promoter activator project, cell-based, luminescence, HEK293, lucGAA30, triplicate; activation, % at 6 µM; 66% of 1,900 active; HEK293 lucGAA30 FXN promoter luciferase, 24 h; DMSO = 0%, 5 µM ipriflavone = 100%; shares compounds with GAA850 FXN act;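 active = mean activation above the mean of solvent-only control wells plus 3 SD, cut at about 22% in these data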;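 note: counterscreen of GAA850 promoter hits where activity marks nonselective or luminescence artifacts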
GAA850 confirm: FXN GAA850 promoter activators in reporter cells, confirmation, cell-based, luminescence, HEK293 lucGAA850, triplicate; shares compounds with GAA850 FXN act; HEK293 lucGAA850 FXN promoter luciferase reporter, 24 h; 100% = activation by SAHA; activation, % at 6 µM; 86% of 1,900 active;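 active = mean activation above a set limit taken from the primary screen, cut at about 8% in these data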;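 note: 0% = DMSO wells and 100% = 10 µM SAHA wells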
An asterisk follows results filed as active.

For COC(=O)CN1C(c2ccc(Cl)cc2)=Nc2ccc(Cl)cc2C1c1ccccc1 (stereo not given) the results were HIF act 0, GAA850 FXN act 13*, SMARCA2 activ 0, GalR3 antagonist -8, Hsp70 act 0, GAA30 counter 14 and GAA850 confirm 11*.
COc1ccc(-c2nc(C#N)c(NCCc3ccccc3)o2)cc1OC was read as HIF act 3, GAA850 FXN act 8.2*, SMARCA2 activ 7, GalR3 antagonist 4, Hsp70 act 0, GAA30 counter 100* and GAA850 confirm 34*.
Screening Nc1nc(SCc2ccc(Cl)cc2Cl)ns1 returned HIF act 0, GAA850 FXN act 7.9*, SMARCA2 activ 0, GalR3 antagonist -4, Hsp70 act 0, GAA30 counter 50* and GAA850 confirm 15*.
Screening CC[C@@]12C(=O)N(c3ccccc3)C(=O)N1[C@H](c1ccc(OC)cc1)[C@@H]1C(=O)N(C(C)(C)C)C(=O)[C@@H]12 returned HIF act -1, GAA850 FXN act 11*, SMARCA2 activ 0, GalR3 antagonist 0, GAA30 counter 35* and GAA850 confirm 14*.
O=C(Nc1ccccc1)C1COc2ccccc2O1 (stereo not given) was read as HIF act 1, GAA850 FXN act 3, SMARCA2 activ 5 and GalR3 antagonist -2.
`CCSc1nnc(-c2cccc(S(=O)(=O)N(CC)CC)c2)n1Cc1ccccc1` gave HIF act 0, GAA850 FXN act -3, SMARCA2 activ -4, GalR3 antagonist -6 and Hsp70 act 0.
Screening COc1cccc(C(=O)Nc2ccc(F)cc2F)c1 returned HIF act 5, GAA850 FXN act 0, SMARCA2 activ 2, GalR3 antagonist -4 and Hsp70 act 0.
For COc1ccc(CN2CCC(CNC(=O)Nc3ccc(C)c(F)c3)CC2)cc1 the results were SMARCA2 activ -1.
Screening C(=N\Nc1ccccn1)/c1c[nH]c2ccccc12 returned HIF act 3, GAA850 FXN act 7.7*, SMARCA2 activ 7, GalR3 antagonist -4, GAA30 counter 76* and GAA850 confirm 36*.
Screening Cc1ccc(S(=O)(=O)NCCC(=O)N2CCN(c3cccc(Cl)c3)CC2)cc1C returned HIF act 0, GAA850 FXN act 11*, SMARCA2 activ 1, GalR3 antagonist -2, GAA30 counter -5 and GAA850 confirm 1.
For Cc1ccccc1/C=N/Nc1ncnc2nc[nH]c12 the results were HIF act 2, GAA850 FXN act 8.4*, SMARCA2 activ 0, GalR3 antagonist -6, GAA30 counter 64* and GAA850 confirm 21*.
CC[C@@]12C(=O)N(c3ccc(C)cc3)C(=O)N1[C@H](c1ccc(OC)cc1)[C@@H]1C(=O)N(C(C)(C)C)C(=O)[C@@H]12 was read as HIF act 1, GAA850 FXN act 12*, SMARCA2 activ 2, GalR3 antagonist -6, GAA30 counter 33* and GAA850 confirm 13*.
C=CCn1c(SCC(=O)Nc2ccccc2OC)nc2c([nH]c3ccccc32)c1=O was read as HIF act 0, GAA850 FXN act 13*, SMARCA2 activ 3, GalR3 antagonist -1, GAA30 counter 18 and GAA850 confirm 12*.
`Fc1ccc(/C=N/Nc2ncnc3nc[nH]c23)cc1F` gave HIF act 2, GAA850 FXN act 5, SMARCA2 activ 5, GalR3 antagonist 6 and Hsp70 act 0.
CCCCC1O[C@@H](C)[C@@H]2CN3CCc4c([nH]c5ccccc45)[C@@H]3C[C@@H]2N1C (stereo not given in full) was read as SMARCA2 activ -1 and GalR3 antagonist -8.
CC(C)CN1C(=O)C[C@]2(C(=O)N(C)c3ccc(NS(=O)(=O)C4CCCCC4)cc32)C1c1ccccc1 (stereo not given in full) was read as SMARCA2 activ -3.
Cc1ccc(CNc2nc3ccccc3n2C)cc1 was read as HIF act 0, GAA850 FXN act 5, SMARCA2 activ 6 and GalR3 antagonist -7.
Screening CC(/C=C/c1ccco1)=N/NC(=O)OC(C)(C)C returned HIF act 0, GAA850 FXN act 8.8*, SMARCA2 activ 3, GalR3 antagonist -3, Hsp70 act 0, GAA30 counter 68* and GAA850 confirm 27*.
Screening Cc1ccc2oc(C(=O)N3CCN(c4cccc(C)n4)CC3)c(C)c2c1 returned HIF act 1, GAA850 FXN act 3, SMARCA2 activ 1 and GalR3 antagonist -10.
For Cn1ccsc1=NC(=O)c1ccc(S(C)(=O)=O)c([N+](=O)[O-])c1 the results were HIF act 0, GAA850 FXN act 10*, SMARCA2 activ -1, GalR3 antagonist -3, GAA30 counter 73* and GAA850 confirm 30*.
For CC1(C)CC(=O)N(CC(=O)N2CCN(c3cccc(C(F)(F)F)c3)CC2)c2ccccc2S1(=O)=O the results were SMARCA2 activ -7.
For COC(=O)[C@]1(C)N[C@H](CN(C)C(=O)Nc2ccc(Cl)cc2)[C@@H]2C(=O)N(Cc3ccccc3)C(=O)[C@@H]21 the results were GAA850 FXN act 18*, SMARCA2 activ 3, GalR3 antagonist -7, GAA30 counter 24* and GAA850 confirm 13*.
CC1=C(C(=O)OC(C)C)C(c2cccc(F)c2)n2ncnc2N1 (stereo not given) was read as HIF act 0, GAA850 FXN act -2, SMARCA2 activ 0 and Hsp70 act 0.
Screening O=C(Nc1ccc(F)cc1Cl)C1CCCN1S(=O)(=O)c1cccc2cccnc12 (stereo not given) returned SMARCA2 activ -4.
Cc1nc(SC(C(=O)c2ccccc2)c2ccccc2)nc2ccccc12 (stereo not given) was read as HIF act 0, GAA850 FXN act 4, SMARCA2 activ -1, GalR3 antagonist -5 and Hsp70 act 0.
CC(C)CN1CCN(C(=O)COC(=O)c2ccc(S(C)(=O)=O)c([N+](=O)[O-])c2)CC1 was read as GAA850 FXN act 9.7*, SMARCA2 activ -11, GalR3 antagonist -4, GAA30 counter 70* and GAA850 confirm 15*.

Source: PubChem BioAssay (several laboratories)
